The whole screen tested about 3,000 compounds, of which about 45 (2%) showed an effect of 50% or more. The sample holds strong results, similar compounds and a random draw of the others, so the mix is not that of the screen.
Each molecule was assayed on MOLM1 and UCSD/AML1 (averaged) (assay: cell viability relative to DMSO control (POC); higher = less growth inhibition). Settings: 1 µM; 72 h.
Description: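 Primary viability screen in the 3q26 EVI1-high AML cell lines MOLM1 and UCSD/AML1, compounds at 1 uM for 72 h. ATP CellTiter-Glo read-out given as percent viable over DMSO control (POC), averaged over duplicates. This mapping covers the TimTec NDL-3000 natural derivative library, whose compounds are identified by TimTec catalogue codes (ST...).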

**Q.** With `OCC1N2CCC(CC2)C1(O)O` (stereo not given) as the molecule, how does the cell viability read?
**A.** The cell viability was 32.3%.

**Q.** `CC(=O)OC1CCC2(C)C3CCC4(C)C(CC[C@]4(OC(C)=O)C(C)OC(C)=O)C3CC[C@H]2C1` (stereo not given in full) was tested. Which cell viability did it give?
**A.** The cell viability was 109%.

**Q.** Which cell viability does the source give for `CN1C(=O)C(=Cc2ccc3c(c2)OCO3)C(=O)N(C)C1=O` here?
**A.** Its cell viability is 111%.

**Q.** For `CCOC(=O)C1=C(N)Oc2c(c(=O)oc3ccccc23)C1c1cccc(Br)c1` (stereo not given), which cell viability is on record?
**A.** Its cell viability is 103%.

**Q.** For `CCOC(=O)C1=C(N)Oc2c(c(=O)oc3ccccc23)C1c1ccc(Br)cc1` (stereo not given), which cell viability is on record?
**A.** Its cell viability is 93%.

**Q.** Which cell viability does the source give for `Cc1ccc(C(c2c(O)c3ccccc3oc2=O)c2c(O)c3ccccc3oc2=O)cc1` here?
**A.** Its cell viability is 102%.

**Q.** `CCOC(=O)C1=C(N)Oc2c(c(=O)oc3ccccc23)C1c1ccc(Cl)cc1Cl` (stereo not given) was tested. Which cell viability did it give?
**A.** Its cell viability is 104%.

**Q.** For `CCOC(=O)C1=C(N)Oc2c(c(=O)oc3ccccc23)C1c1ccc(Cl)c(Cl)c1` (stereo not given), which cell viability is on record?
**A.** The cell viability was 37.7%.

**Q.** `COCCOC(=O)c1c(C)n(Cc2ccccc2Cl)c2ccc(O)cc12` was tested. Which cell viability did it give?
**A.** Its cell viability is 106%.

**Q.** With `O.O.OCC1CCCN2CCCCC12.[Cl][Cu][Cl]` (stereo not given) as the molecule, how does the cell viability read?
**A.** Its cell viability is 110%.

Reference: the supplement of paper PMC11150407
